# Source: PubChem BioAssay AID1347131 (National Center for Advancing Translational Sciences (NCATS), 2019)
# Screen size: about 410,000 compounds; about 2,000 (0.49%) were called active. About 8% were inconclusive and are not listed. The call rests on the fitted dose curve; tested in HEK293 reporter line. The list comes from a sample in which actives are over-represented; it also holds similar structures and randomly drawn compounds. Where a call stands in place of a potency, no number is given.
# Assay: qHTS Assay for Foot and Mouth Disease Virus Antivirals: Primary Screen against the MLPCN compound library; further: nearly all actives have a fitted effect of over 55% in size
# Details: FMDV antiviral cell-based qHTS; series mostly up to 57.9 µM
# Potency means the concentration at half of the fitted maximal effect.
row,Structure (SMILES),Potency
1,COc1cc(NC(=O)c2ccc3oc(=O)c(S(=O)(=O)c4ccccc4)cc3c2)cc(OC)c1,inactive
2,O=c1c2cnn(-c3ccccc3)c2ncn1Cc1ccccc1,inactive
3,CCCC(=O)Nc1ccc2nc(C)n(Cc3ccccc3Cl)c(=O)c2c1,inactive
4,COC(=O)C1=C(c2ccc(-c3ccccc3)c(F)c2)C[C@@H]2CC[C@H]1N2C(=O)NC1CCCCC1,inactive
5,CC(C(=O)Nc1cccc(C#N)c1)n1nc(-c2ccccc2)c2c(c1=O)CCCC2 (centres undefined),inactive
6,CCN(C(=O)COC(=O)/C=C/c1cccc(Br)c1)C1CCS(=O)(=O)C1 (centres undefined),inactive
7,CCn1c(SCC(=O)N/N=C/c2c[nH]c3ccccc23)nnc1-c1ccc(Cl)cc1,inactive
8,Cc1cc(C)c2sc(N(CCN(C)C)C(=O)c3c(F)cccc3F)nc2c1,inactive
9,Cc1ccc(C(=O)N2CCN(c3nc4ccccc4n3C)CC2)cc1,inactive
10,Cc1ccc(C(=O)Nc2ccccc2C(=O)O)cc1S(=O)(=O)Nc1ccccc1,inactive
11,O=C(Cc1ccccc1)NCC(=O)OCc1ccccc1F,inactive
12,O=C(Nc1ccc(Cl)c(C(F)(F)F)c1)c1cc2nc(-c3ccc4c(c3)OCO4)cc(C(F)(F)F)n2n1,inactive
13,CCn1cc(C(=O)OCC(=O)OC2CC(C)CCC2C(C)C)c(=O)c2ccc(C)nc21 (centres undefined),22.4 µM (active)
14,O=S(=O)(Nc1ccccc1Cl)c1ccc2[nH]c(=S)oc2c1,inactive
15,Cc1ccccc1C(=O)N1CCC(C(=O)Nc2cc(C(F)(F)F)ccc2N2CCCC2)CC1,inactive
16,O=C(NCCc1ccc(F)cc1)C(=O)NCC(c1cccs1)S(=O)(=O)c1ccccc1 (centres undefined),inactive
17,CCOC(=O)c1cc(-c2ccccc2)n(CCC(=O)N2CCN(c3ccccc3OC)CC2)c1C,inactive
18,Cc1ccc(-c2ccc(=O)n(Cc3cc(C)ccc3C)n2)cc1,inactive
19,COc1ccc(-c2ccc(C(=O)N3CCN(C)CC3)c3occc23)c(C)c1,inactive
20,Cc1c(NC(=O)c2ccc(-c3ccccc3)cc2)cccc1C(=O)O,5.01 µM (active)
21,COc1ccc(C)cc1S(=O)(=O)Nc1ccccc1,inactive
22,Cc1ccc(C)c(N2CCN(C(=O)c3ccc(N4CCCC4=O)cc3)CC2)c1,inactive
23,COc1ccccc1-c1nc(-c2ccccn2)no1,14.1 µM (active)
24,Cc1nn2cnnc2c(C)c1Cc1ccc(Cl)cc1,inactive
25,CC(C)(C)n1ncc2c(=O)n(Cc3c(Cl)cccc3Br)cnc21,inactive

row,Structure (SMILES),Potency
1,Cc1ccc(S(=O)(=O)N2CCN(C(=O)/C=C/c3ccccc3)CC2)cc1C,inactive
2,COc1ccccc1C(CNC(=O)c1ccc(-c2ccccc2Cl)o1)N1CCCC1 (centres undefined),inactive
3,CN1CCN(NC(=O)Nc2cc(Cl)cc(Cl)c2)CC1,inactive
4,Cc1ccn2c(/C=N/OCc3cccc(F)c3)c(-c3ccc(Cl)cc3)nc2c1,inactive
5,CCOc1ccc(-c2ccc(/C=C3/C(=N)N4C=CSC4=NC3=O)o2)c([N+](=O)[O-])c1,inactive
6,CC1c2cc3c(cc2CCN1C(=O)c1ccc(C(F)(F)F)cc1)OCCCO3 (centres undefined),inactive
7,CN1CCN(c2ccc(NC(=O)c3ccc4ccccc4c3)cc2)CC1,22.4 µM (active)
8,N#CC1=C(N)Nc2nc3ccccc3n2C1c1ccc(F)cc1 (centres undefined),inactive
9,Cc1cccc(NC(=O)c2ccc3c(=O)n4c(nc3c2)CCCCC4)n1,12.6 µM (active)
10,Cc1ccccc1-c1nc(CN2CCC(C(=O)NC3CCN(Cc4ccccc4)CC3)CC2)c(C)o1,inactive
11,CCOc1cccc(C(=O)Nc2nnc(-c3ccco3)s2)c1,11.2 µM (active)
12,c1csc(CNc2ccc3c(c2)OCCO3)c1,inactive
13,O=C(Nc1nc2ccccc2s1)c1ccc2c(c1)OCO2,14.1 µM (active)
14,Cc1ccccc1OCc1nnc(SCC(=O)Nc2c(C)n(C)n(-c3ccccc3)c2=O)n1-c1ccccc1,inactive
15,CCN(CCCNC(=O)CC(C(=O)N1CCc2ccccc21)n1ccnc1)c1cccc(C)c1 (centres undefined),inactive
16,Cc1cc(C)cc(-n2ccnc2SCC(=O)Nc2ccccc2F)c1,inactive
17,CC(C)C(=O)N1CCN(c2nc(-c3ccccc3)c3c(c2C#N)CCCC3)CC1,22.4 µM (active)
18,O=C1c2ccccc2C(=O)C1c1ccnc2ccccc12,14.1 µM (active)
19,CCc1c(C)c2ccc(O)c(CN3CCN(c4ccccc4)CC3)c2oc1=O,inactive
20,C=C(C(=O)c1ccccc1)C(c1ccccc1)C(C)C(=O)c1ccccc1 (centres undefined),inactive
21,COc1ccc(C(=O)c2cn(Cc3ccccc3)c3ccccc3c2=O)cc1OC,inactive
22,CCn1c2ccccc2c2cc(NC(=O)COc3ccc(C)c(C)c3)ccc21,inactive
23,CCOc1ccc(NC(=O)CN2C(=O)CCSc3ccc(S(=O)(=O)N4CCCC4)cc32)cc1,inactive
24,OCCCCCNc1ncnc2ccccc12,inactive
